# Experimental data taken from PubChem BioAssay AID1159580 (chemical genetic matrix, 2015).
# “And” between values parts separate entries of the source, which are not always exact repeats. Identical values can stand only once. Hit rate of the full screen: of about 5,500 compounds, about 2,000 (36%) were called active. Not shown: some 18% with an inconclusive outcome. Some of the results follow. Values without a mark were called inactive. Cut-off read from the data, not from the text of the source: active = normalized growth mostly below about 0.91 (no sharp cut-off); inconclusive = no clear call, values can overlap the other calls; inactive = mostly above about 0.92.
# Assay: chemical genetic growth profiling, strain panel (AID 1159580);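 note: tested at 20 µM; growth read once vehicle control cultures reached saturation at 30 °C; 1 = growth at the plate median or of vehicle wells; lower values mean less growth of the strain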
# Settings: S. cerevisiae deletion strains, growth OD
# [1] = locus YAL013W, strain DEP1, stronger effect = lower value
# [2] = locus YBR229C, strain ROT2, stronger effect = lower value
# [3] = locus YDL101C, strain DUN1, stronger effect = lower value
# [4] = locus YDL134C, strain PPH21, stronger effect = lower value
# [5] = locus YDR150W, strain NUM1, stronger effect = lower value
# [6] = locus YEL061C, strain CIN8, stronger effect = lower value
# [7] = locus YGR052W, strain FMP48, stronger effect = lower value
# [8] = locus YGR078C, strain PAC10, stronger effect = lower value
# [9] = locus YHR030C, strain SLT2, stronger effect = lower value
# [10] = locus YHR079C, strain IRE1, stronger effect = lower value
# [11] = locus YHR082C, strain KSP1, stronger effect = lower value
# [12] = locus YHR087W, strain rtc3, stronger effect = lower value
# [13] = locus YJL095W, strain BCK1, stronger effect = lower value
# [14] = locus YJR043C, strain POL32, stronger effect = lower value
# [15] = locus YJR066W, strain TOR1, stronger effect = lower value
# [16] = locus YJR075W, strain HOC1, stronger effect = lower value
# [17] = locus YKL171W, strain NNK1, stronger effect = lower value
# [18] = locus YKL190W, strain CNB1, stronger effect = lower value
# [19] = locus YKL203C, strain TOR2, stronger effect = lower value
# [20] = locus YLR039C, strain RIC1, stronger effect = lower value
# [21] = locus YLR058C, strain SHM2 (second series), stronger effect = lower value
# [22] = locus YLR085C, strain ARP6, stronger effect = lower value
# [23] = locus YLR113W, strain HOG1, stronger effect = lower value
# [24] = locus YLR262C, strain YPT6, stronger effect = lower value
# [25] = locus YML094W, strain GIM5, stronger effect = lower value
# [26] = locus YMR219W, strain ESC1, stronger effect = lower value
# [27] = locus YNL128W, strain TEP1, stronger effect = lower value
# [28] = locus YNL153C, strain GIM3, stronger effect = lower value
# [29] = locus YNL183C, strain NPR1, stronger effect = lower value
# [30] = locus YNL207W, strain RIO2, stronger effect = lower value
# [31] = locus YNL298W, strain CLA4 (second series), stronger effect = lower value
# [32] = locus YNL322C, strain KRE1, stronger effect = lower value
# [33] = locus YNR030W, strain Alg12, stronger effect = lower value
# [34] = locus YOR119C, strain RIO1, stronger effect = lower value
# [35] = locus YOR231W, strain MKK1, stronger effect = lower value
# [36] = locus YPL055C, strain LGE1, stronger effect = lower value
# [37] = locus YPL241C, strain CIN2, stronger effect = lower value
# [38] = locus YPL256C, strain CLN2, stronger effect = lower value
# [39] = locus YPR135W, strain CTF4, stronger effect = lower value
# [40] = locus YMR263W, strain SAP30, stronger effect = lower value
compound,measurement,setting,value
Cc1cc(Oc2c([N+](=O)[O-])cc(C(F)(F)F)cc2[N+](=O)[O-])c2c(Cl)ccc(C)c2n1,normalized growth,[1],0.667 (active)
same,normalized growth,[2],0.883 (active)
same,normalized growth,"locus YCL061C, strain MRC1, stronger effect = lower value",0.948
same,normalized growth,[3],0.987
same,normalized growth,[4],0.887 (active)
same,normalized growth,[5],0.851
same,normalized growth,[6],0.788 (active)
same,normalized growth,[7],0.173 (active)
same,normalized growth,[8],0.913 (active)
same,normalized growth,[9],0.271 (active) and 0.16 (active)
same,normalized growth,[10],0.231 (active)
same,normalized growth,[11],0.27 (active)
same,normalized growth,[12],0.834 (active)
same,normalized growth,[13],0.363 (active)
same,normalized growth,[14],0.905 (active)
same,normalized growth,[15],0.29 (active)
same,normalized growth,[16],0.89 (active)
same,normalized growth,[17],0.534 (active)
same,normalized growth,[18],0.458 (active)
same,normalized growth,[19],0.459 (active)
same,normalized growth,[20],0.498 (active)
same,normalized growth,[21],0.951
same,normalized growth,[22],0.372 (active)
same,normalized growth,[23],0.655
same,normalized growth,[24],0.547 (active)
same,normalized growth,[25],0.805 (active)
same,normalized growth,[26],0.905 (active)
same,normalized growth,[27],0.957
same,normalized growth,[28],0.976
same,normalized growth,[29],0.143 (active)
same,normalized growth,[30],0.546 (active)
same,normalized growth,[31],0.668 (active)
same,normalized growth,[32],0.948
same,normalized growth,[33],0.623 (active)
same,normalized growth,[34],0.479 (active)
same,normalized growth,[35],0.418 (active)
same,normalized growth,[36],0.44 (active)
same,normalized growth,[37],0.762 (active)
same,normalized growth,[38],0.348 (active)
same,normalized growth,[39],0.451 (active)
O=[N+]([O-])c1cc(C(F)(F)F)ccc1Oc1cc(C(F)(F)F)cc(C(F)(F)F)c1,normalized growth,[1],1.03
same,normalized growth,[2],1
same,normalized growth,[3],1.04
same,normalized growth,[4],0.982
same,normalized growth,[5],1.02
same,normalized growth,[6],1.03
same,normalized growth,[8],1.01
same,normalized growth,[9],1.03
same,normalized growth,[12],1.02
same,normalized growth,[14],0.996
same,normalized growth,[16],1.01
same,normalized growth,[20],1.02
same,normalized growth,[21],0.982
same,normalized growth,[22],1.01
same,normalized growth,[24],0.992
same,normalized growth,[25],1.12
same,normalized growth,[26],0.99
same,normalized growth,[40],0.993
same,normalized growth,"locus YMR307W, strain GAS1, stronger effect = lower value",1.12
same,normalized growth,[27],0.97
same,normalized growth,[28],1.03
same,normalized growth,[31],1.01
same,normalized growth,[32],1
same,normalized growth,[33],1.05
same,normalized growth,[36],1.09
same,normalized growth,[37],1.07
same,normalized growth,[39],1.12
O=[N+]([O-])c1cc(C(F)(F)F)cc([N+](=O)[O-])c1Oc1ccc(Cl)c(Cl)c1,normalized growth,[1],0.0591 (active)
same,normalized growth,[2],0.062 (active)
same,normalized growth,[3],0.0834 (active)
same,normalized growth,[4],0.0454 (active)
same,normalized growth,[5],0.0593 (active)
same,normalized growth,[6],0.053 (active)
same,normalized growth,[7],0.12 (active)
same,normalized growth,[8],0.0542 (active)
same,normalized growth,"locus YGR229C, strain SMI1, stronger effect = lower value",0.0505 (active)
same,normalized growth,[9],0.0926 (active) and 0.11 (active)
same,normalized growth,[10],0.11 (active)
same,normalized growth,[11],0.12 (active)
same,normalized growth,[12],0.0631 (active)
same,normalized growth,[13],0.12 (active)
same,normalized growth,"locus YJL187C, strain SWE1, stronger effect = lower value",0.0563 (active)
same,normalized growth,[14],0.0569 (active)
same,normalized growth,[15],0.11 (active)
same,normalized growth,[16],0.084 (active)
same,normalized growth,[17],0.101 (active)
same,normalized growth,[18],0.0457 (active)
same,normalized growth,[19],0.0962 (active)
same,normalized growth,[20],0.0653 (active)
same,normalized growth,[21],0.0562 (active)
same,normalized growth,[22],0.0698 (active)
same,normalized growth,[23],0.173 (active)
same,normalized growth,[24],0.0617 (active)
same,normalized growth,[25],0.0673 (active)
same,normalized growth,[26],0.0518 (active)
same,normalized growth,[40],0.0593 (active)
same,normalized growth,[27],0.0548 (active)
same,normalized growth,[28],0.0599 (active)
same,normalized growth,[29],0.146 (active)
same,normalized growth,[30],0.108 (active)
same,normalized growth,[31],0.0706 (active)
same,normalized growth,[32],0.0592 (active)
same,normalized growth,[33],0.0612 (active)
same,normalized growth,"locus YOL006C, strain TOP1, stronger effect = lower value",0.068 (active)
same,normalized growth,[34],0.095 (active)
same,normalized growth,[35],0.113 (active)
same,normalized growth,[36],0.0764 (active)
same,normalized growth,[37],0.061 (active)
same,normalized growth,[38],0.135 (active)
same,normalized growth,[39],0.184 (active)
